Values joined by “and” are separate entries in the source; they are usually repeats but may differ in a detail not shown here. Equal values may be shown once. Results filed as inconclusive are left out. The source holds several records for some structures; these can differ, active in one and inactive in another. Active and inactive are the calls of the source. Unless noted, the call rests on the fitted dose curve; in most records, active means well fitted curve in the direction sought with a large enough effect in the repeat runs; inconclusive means weak or mixed curves; inactive means no such curve, though single readings can be large; an effect the other way counts as inactive or inconclusive.
Experiments:
[1] = qHTS assay to identify small molecule antagonists of the glucocorticoid receptor (GR) signaling pathway - cell viability counter screen (AID 720693); further: nearly all actives have a fitted effect of over 55% in size
[2] = qHTS assay for identifying genotoxic compounds that show differential cytotoxicity against isogenic chicken DT40 cell lines with known DNA damage response pathways - wild type cell line (AID 743012); further: nearly all actives have a fitted effect of over 60% in size; further: potency means the concentration at half of the fitted maximal effect
In short: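 Wild-type DT40 cells (300/well) exposed to compounds for 40 hours at 37 C/5% CO2. Viability read by CellTiter-Glo luminescence after 30 min at room temperature.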

[3] = qHTS assay for identifying genotoxic compounds that show differential cytotoxicity against isogenic chicken DT40 cell lines with known DNA damage response pathways - Rev3 mutant cell line (AID 743014); further: nearly all actives have a fitted effect of over 55% in size; further: potency means the concentration at half of the fitted maximal effect
[4] = qHTS assay for identifying genotoxic compounds that show differential cytotoxicity against isogenic chicken DT40 cell lines with known DNA damage response pathways - Rad54/Ku70 mutant cell line (AID 743015); further: nearly all actives have a fitted effect of over 60% in size; further: potency means the concentration at half of the fitted maximal effect
[5] = qHTS assay to identify small molecule antagonists of the androgen receptor (AR) signaling pathway - cell viability counter screen (AID 743033; further: nearly all actives have a fitted effect of over 45% in size; further: potency means the concentration at half of the fitted maximal effect)
[6] = qHTS assay to identify small molecule antagonists of the androgen receptor (AR) signaling pathway using the MDA cell line - cell viability counter screen (AID 743041; further: nearly all actives have a fitted effect of over 45% in size; further: potency means the concentration at half of the fitted maximal effect)
In short: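 Same-well cytotoxicity was assessed by CellTiter-Fluor in MDA-kb2 AR-luc cells after 16 h of compound treatment under R1881 agonism.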

[7] = biological target: Androgen receptor (Homo sapiens) (UniProt P10275); experiment: qHTS assay to identify small molecule agonists of the androgen receptor (AR) signaling pathway using the MDA cell line (AID 743040; further: nearly all actives have a fitted effect of over 20% in size; further: potency means the concentration at half of the fitted maximal effect)
In short: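 Human breast carcinoma MDA-kb2 reporter cells (MMTV-luc, AR/GR elements) were treated for 16 h at 37C in 0% CO2 following a 5 h settling period. Signal was quantified by ONE-Glo luminescence.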

[8] = biological target: Androgen receptor (Homo sapiens) (UniProt P10275); experiment: qHTS assay to identify small molecule antagonists of the androgen receptor (AR) signaling pathway using the MDA cell line (AID 743042; further: nearly all actives have a fitted effect of over 55% in size; further: potency means the concentration at half of the fitted maximal effect)
In short: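 MDA-kb2 breast carcinoma cells carrying MMTV-luciferase (AR/GR responsive) were co-treated with compounds and the agonist R1881 for 16 h at 37C. Inhibition read as ONE-Glo luminescence; CellTiter-Fluor fluorescence measured in parallel for cytotoxicity.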

[9] = biological target: Androgen receptor (Homo sapiens) (UniProt P10275); experiment: qHTS assay to identify small molecule antagonists of the androgen receptor (AR) signaling pathway (AID 743035; active means well fitted inhibition curve with a large enough effect in the signal ratio in the repeat runs, not every such curve was filed as active; the % refers to the signal ratio; further: potency means the concentration at half of the fitted maximal effect)
In short: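 HEK293 cells stably carrying UAS-beta-lactamase reporter, 2,000/well, given compounds plus R1881 agonist and incubated 16 h at 37C. LiveBLAzer B/G FRET substrate then added for 2 h at room temperature before fluorescence reading.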

[10] = qHTS assay to identify small molecule antagonists of the thyroid receptor (TR) signaling pathway - cell viability counter screen (AID 743064); further: nearly all actives have a fitted effect of over 50% in size; further: potency means the concentration at half of the fitted maximal effect
In short: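 Plate GH3.TRE-Luc cells; incubate 4 h at 37 °C; add compound, then T3 to 1 nM final; incubate 23.5 h; add CellTiter-Fluor; incubate 30 min at 37 °C, 5% CO2; read fluorescence.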
On the % scale 0 is the no-effect control and ±100 the full control effect.

Sequence of Androgen receptor (Homo sapiens) (P10275 whole entry, looked up): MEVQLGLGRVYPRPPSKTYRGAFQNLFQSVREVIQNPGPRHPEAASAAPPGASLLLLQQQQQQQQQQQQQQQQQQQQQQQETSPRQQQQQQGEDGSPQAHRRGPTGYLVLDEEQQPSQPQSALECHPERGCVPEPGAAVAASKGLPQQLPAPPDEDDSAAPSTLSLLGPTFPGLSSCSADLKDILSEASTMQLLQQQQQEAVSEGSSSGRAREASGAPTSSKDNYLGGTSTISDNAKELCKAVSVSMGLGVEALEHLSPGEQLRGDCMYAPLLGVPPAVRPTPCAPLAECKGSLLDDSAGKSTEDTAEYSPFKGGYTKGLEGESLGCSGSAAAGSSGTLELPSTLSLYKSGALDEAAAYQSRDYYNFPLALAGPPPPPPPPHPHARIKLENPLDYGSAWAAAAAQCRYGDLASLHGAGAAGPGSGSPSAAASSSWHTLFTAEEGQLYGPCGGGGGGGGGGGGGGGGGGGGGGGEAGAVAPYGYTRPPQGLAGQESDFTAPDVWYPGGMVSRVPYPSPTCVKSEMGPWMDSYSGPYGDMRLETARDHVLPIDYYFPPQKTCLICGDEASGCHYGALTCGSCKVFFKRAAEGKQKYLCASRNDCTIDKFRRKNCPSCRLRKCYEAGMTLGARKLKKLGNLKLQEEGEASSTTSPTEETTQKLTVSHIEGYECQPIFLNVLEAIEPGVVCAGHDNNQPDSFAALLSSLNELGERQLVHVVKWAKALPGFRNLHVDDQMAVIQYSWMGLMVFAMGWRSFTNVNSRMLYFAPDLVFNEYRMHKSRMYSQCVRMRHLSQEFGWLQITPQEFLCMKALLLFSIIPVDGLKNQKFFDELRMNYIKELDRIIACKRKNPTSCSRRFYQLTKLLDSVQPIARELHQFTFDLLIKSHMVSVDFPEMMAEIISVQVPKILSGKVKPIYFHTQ

CCOC(=O)c1cccnc1
inactive: Potency [1] | Potency [2] | Potency [3] | Potency [4] | Potency [5] | Potency [6]

CCC(C)(C)CC
inactive: Potency [1]

O=C(Cl)c1cc(C(=O)Cl)cc(C(=O)Cl)c1
active: Potency [2] 19.3 µM | Potency [3] 27.3 µM | Potency [4] 19.3 µM
inactive: Potency [1] | Potency [5] | Potency [6]

C=CC1CC2C=CC1C2 (stereo unspecified)
inactive: Potency [1] | Potency [2] | Potency [3] | Potency [4] | Potency [5] | Potency [6]

CCCCCCCCCOS(=O)(=O)O
inactive: Potency [1] | Potency [2] | Potency [3] | Potency [4] | Potency [5] | Potency [6]

Nc1ccc(N)c2c1C(=O)c1ccccc1C2=O
inactive: Potency [1] | Potency [5] | Potency [7] | Potency [8]
active: Potency [2] 17.2 µM | Potency [3] 27.3 µM | Potency [4] 7.7 µM

CC1OC(=O)C(C)OC1=O (stereo unspecified)
inactive: Potency [1] | Potency [2] | Potency [3] | Potency [4] | Potency [5] | Potency [6]

Cc1ncc(CO)c(C=O)c1O
inactive: Potency [1] | Potency [2] | Potency [3] | Potency [4] | Potency [5] | Potency [6]

CCCn1cnc2c1c(=O)n(CCCCC(C)=O)c(=O)n2C
inactive: Potency [1] | Potency [2] | Potency [3] | Potency [4] | Potency [5] | Potency [9] | Potency [7] | Potency [6] | Potency [8]

OCCN1CCN(CCCN2c3ccccc3C=Cc3ccccc32)CC1
inactive: Potency [1] | Potency [5] | Potency [6]
active: Potency [2] 5.96 µM and 13.3 µM | Potency [3] 1.68 µM and 15 µM | Potency [4] 8.41 µM and 26.6 µM

CC[N+](C)(CC)CCOC(=O)C(O)(c1ccccc1)C1CCCCC1 (stereo unspecified)
inactive: Potency [1] | Potency [2] | Potency [3] | Potency [4] | Potency [5]

CCCCCCCCCc1ccc(OCCOCCO)cc1
active: Potency [2] 2.37 µM and 909 nM | Potency [3] 3.76 µM and 1.81 µM | Potency [4] 3.76 µM and 1.81 µM | Potency [5] 13.4 µM and 8.17 µM | Potency [9] 5.35 µM and 4.6 µM | Potency [6] 11.1 µM and 5.11 µM | Potency [8] 4.73 µM and 1.44 µM
inactive: Potency [1] | Potency [7]
18.8 µM (active) and inactive: Potency [10]

CN(C)c1ccc(C(c2ccccc2)c2ccc(N(C)C)cc2)cc1
inactive: Potency [1] | Potency [5] | Potency [7] | Potency [6] | Potency [8] | Potency [10]
active: Potency [2] 6.86 µM | Potency [3] 6.86 µM | Potency [4] 8.63 µM

NCCCN1CCOCC1
inactive: Potency [1] | Potency [2] | Potency [3] | Potency [4] | Potency [5] | Potency [7] | Potency [8] | Potency [10]
active: Potency [6] 30.6 µM

CCOC(=O)COC(=O)c1cc(Oc2ccc(C(F)(F)F)cc2Cl)ccc1[N+](=O)[O-]
active: Potency [2] 21.7 µM | Potency [3] 12.2 µM | Potency [4] 19.3 µM
inactive: Potency [1] | Potency [5] | Potency [7] | Potency [6] | Potency [8]

CCCCCC[C@@H](O)C/C=C\CCCCCCCC(=O)OC
inactive: Potency [1] | Potency [2] | Potency [3] | Potency [4] | Potency [5] | Potency [9] | Potency [7] | Potency [6] | Potency [8] | Potency [10]

O=C1CCCCCCCCCCCC(=O)OCCO1
inactive: Potency [1] | Potency [5] | Potency [7] | Potency [6] | Potency [8]
active: Potency [2] 54.5 µM | Potency [3] 27.3 µM | Potency [4] 27.3 µM

CCCCC(CC)COC(=O)COc1ccc(Cl)cc1Cl (stereo unspecified)
inactive: Potency [1] | Potency [2] | Potency [3] | Potency [4] | Potency [5] | Potency [6]

O=C(O)CNCC(=O)O
inactive: viability change, negative = cytotoxic [1] -8.93% [at 7.04 µM] | activity change, negative = cytotoxicity [2] 8.65% [at 8.52 µM] | activity, negative = cytotoxicity [3] -2.98% [at 8.53 µM] | activity change, negative = cytotoxicity [4] 1.1% [at 8.55 µM] | activity change, negative = cytotoxicity [5] 1.48% [at 7.04 µM] | activity change, negative = inhibition [9] 0.788% [at 7.04 µM] | activity change [7] 1.91% [at 8.47 µM, stronger effect = higher value] | viability change, negative = cytotoxic [6] -11.9% [at 8.47 µM] | activity change, negative = inhibition [8] 1.72% [at 8.47 µM] | activity change, negative = cytotoxic [10] 2.43% [at 8.44 µM]

COC(=O)c1ccc(I)cc1S(=O)(=O)NC(=O)Nc1nc(C)nc(OC)n1
inactive: Potency [1] | Potency [2] | Potency [3] | Potency [4] | Potency [5] | Potency [6]

C=C(C)C(=O)OCCOCC
inactive: Potency [1] | Potency [2] | Potency [3] | Potency [4] | Potency [5] | Potency [6]

O=C(O)c1ccc(-n2nc(-c3ccccc3O)nc2-c2ccccc2O)cc1
active: Potency [2] 13.3 µM | Potency [3] 18.8 µM | Potency [4] 18.8 µM
inactive: Potency [1] | Potency [5] | Potency [6]

C/C(=C(\CCOP(=O)(O)O)SC(=O)c1ccccc1)N(C=O)Cc1cnc(C)nc1N
active: Potency [7] 12.7 µM
inactive: Potency [1] | Potency [2] | Potency [3] | Potency [4] | Potency [5] | Potency [9] | Potency [6] | Potency [8] | Potency [10]

CCO[C@H](Cc1ccc(OCCc2ccc(OS(C)(=O)=O)cc2)cc1)C(=O)O
inactive: Potency [1] | Potency [2] | Potency [3] | Potency [4] | Potency [5] | Potency [9] | Potency [7] | Potency [6] | Potency [8] | Potency [10]

CNCCCN1c2ccccc2CCc2ccccc21
inactive: Potency [1] | Potency [5] | Potency [7] | Potency [6] | Potency [8]
active: Potency [2] 4.52 µM | Potency [3] 16 µM | Potency [4] 11.4 µM | Potency [10] 8.04 µM
